These results are taken from PubChem BioAssay AID687014 (The Scripps Research Institute Molecular Screening Center, 2013).

Out of some 370,000 compounds screened, about 6,800 (1.8%) were called active. The sample holds actives, similar compounds and a random draw of the others, so the mix is not that of the screen. Unmarked numbers belong to inactive results.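 Rule for the calls: active = activation above a cutoff set at the mean of all screened compounds plus 3 SD (cut at about 10% in these data); inactive = the rest.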

The test system of the experiment is Nuclear hormone receptor DAF-12 (Heterodera glycines), GAL4 fusion. The experiment can be described thus: H. glycines DAF-12 receptor agonists, primary screen, cell-based, luminescence, HEK293, GAL4 fusion, UAS-luciferase (AID 687014).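 Note: 0% = DMSO wells and 100% = sodium butyrate wells.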 To be noted: HEK293 GAL4-hgDAF12 UAS-luciferase reporter, agonist luminescence; at 6.8 µM; active compounds read high; normalized to butyrate control.
`COCCNC(=S)N(C)[C@H]1C[C@H]2c3[nH]c4ccccc4c3CCN2C[C@H]1[C@H](C)O`: the activation is 0.91%. Turning to `Cc1ccc(C(=O)Nc2ncccc2C)cc1S(=O)(=O)N1CCOCC1`, the activation was 1.72%. As for `O=C(CSc1nnc(COc2ccccc2)n1-c1ccc(Cl)cc1)Nc1ccc2c(c1)OCO2`, the activation was -1.26%. As to `CCOC(=O)C(=O)N(Cc1ccccc1)c1ccccc1C(=O)Nc1cc(OC)ccc1OC`, the activation was -2.17%.

On to `O=C(N1CCOCC1)N1CC[C@H]2[C@H](CCCN2Cc2ccc(F)cc2)C1`, for which the activation is -0.84%. The figure for `COc1cc2c(cc1OC)/C(=C/C(=O)c1ccc(NC(C)=O)cc1)NCC2` is 0.96%.

`Cc1ccc(C2NC(C(=O)O)CS2)cc1` (stereo not given): the activation is -0.05%. On to `CN(C)c1ccc(/C=N/NC(=O)c2ccc(Cn3cc(Br)cn3)o2)cc1`, for which the activation was 5.9%.

`Cc1ccnc(Nc2nc3ccccc3s2)n1`: the activation is 21.9% (active). For the molecule `CC(C)C(=O)Nc1ccc2c(c1)oc1ccccc12`, the activation is 12.2% (active). The same measure for `Cc1ccc(OCCCC(=O)Nc2ccc3c(c2)OCCO3)cc1`: -2.83%; for `O=C(CN1C(=O)c2ccccc2S1(=O)=O)N1CCc2ccccc21`: -10.8%; for `CC(C)CSc1nnc(-c2cccnc2)n1Cc1ccccc1`: 0.98%.

As for `CCCN(C(=O)CSc1nnc(N)s1)c1c(N)n(Cc2ccccc2)c(=O)[nH]c1=O`, the activation was -3.79%. The figure for `NC(=O)c1c(NC(=O)c2ccccc2)sc2c1CCCC2` is 13.5% (active).

As for `c1ccc2c(c1)nnn2-c1ccncc1`, the activation is 0.89%. The same measure for `Clc1ccc(-c2cc(-c3ccccn3)on2)c(Cl)c1`: 11.2% (active); for `O=C(COC(=O)c1ccco1)NCc1ccc(Cl)cc1`: 10.8% (active).

As to `O=C(C(=O)N1CCC(CNS(=O)(=O)Cc2ccccc2)CC1)c1cc2ccccc2o1`, the activation was -2.92%.

As to `Clc1ccc(Cc2nnc(-c3cccs3)o2)cc1`, the activation was 12.7% (active). Regarding `COc1cccc(CNC(=O)[C@H]2CCCN2C(=O)[C@H]2CCCN2C(=O)C2CCCCC2)c1`, the activation is -1.24%. The figure for `CC1(c2nnc(-c3ccncc3)o2)CC(c2cccnc2)=NO1` (stereo not given) is 3.68%; for `COCC(=O)N1CCCC(C(=O)c2ccc(C(F)(F)F)cc2)C1` (stereo not given) it is -2.29%. The same measure for `O=C(Nc1ccccc1C(=O)NCCCn1ccnc1)c1ccc(Cl)cc1Cl`: -1.62%; for `O=C(Nc1ccccc1)N1CCN(Cc2nc3ccccc3c(=O)[nH]2)CC1`: 3.62%; for `Nc1[nH]c(C(=O)c2ccccc2)c(-c2ccncc2)c1C(=O)NCc1cccc2ccccc12`: -0.47%. The figure for `O=C(NC(=S)NC1CCS(=O)(=O)C1)c1cccc([N+](=O)[O-])c1` (stereo not given) is 3.84%; for `CCN(c1ccccc1)S(=O)(=O)c1cc(C(=O)NCc2ccccn2)ccc1C` it is 0.44%.

For `CN(C(=O)c1cc2c(=O)n3ccccc3nc2s1)C1CCCCC1`, the activation is 13% (active). Regarding `CCOc1c(N2CCCCC2)c(=O)c1=O`, the activation was -2.21%.

With `N#CC1=C(N)N(c2ccc(F)cc2)C(=O)C1`, the activation is -1.83%.

Take `COC(=O)C1=C(C)N(Cc2cccc(C(F)(F)F)c2)C(=NCc2ccccc2)NC1c1ccc(Cl)cc1` (stereo not given): the activation is 4.18%. The figure for `C=CS(=O)(=O)N(Cc1nnn(Cc2ccccc2)c1Br)[C@H](C(=O)OC)C(C)C` is -3.42%. Turning to `O=C(c1c[nH]c2ccccc12)N1CCC(Oc2cccnc2)CC1`, the activation is 4.09%. With `Fc1ccccc1OCCSc1nc2ccccc2o1`, the activation was 3.51%. For the molecule `COc1ccc(Nc2cc(=O)n(-c3ccccc3)c3c2c(=O)n(C)c(=O)n3C)cc1`, the activation is -1.79%.

Turning to `CN(C(=O)COC(=O)c1cc(=O)[nH]c2ccccc12)C1CCCCC1`, the activation was 6.7%. On to `CCn1c2ccc(F)cc2c2nnc(SCCN3CCOCC3)nc21`, for which the activation is 0.7%. Consider `O=C(NCCCn1ccnc1)c1cc(-c2ccccc2)on1`, for which the activation is 46% (active). Regarding `COC(=O)C1=C(C)N(Cc2ccc(C(F)(F)F)cc2)C(=NCc2ccc(C(F)(F)F)cc2)NC1c1cccc(Cl)c1` (stereo not given), the activation was 6.59%. In the case of `CCOc1ccc(S(=O)(=O)NCC2CCCO2)cc1` (stereo not given), the activation was -0.13%. Take `COC(=O)C1=C(C)NC(=S)NC1c1ccc(OC)cc1` (stereo not given): the activation was 0.66%. The same measure for `Nc1[nH]c(/C=C2/CCCCC2n2[nH]c(=O)n(-c3ccccc3)c2=O)c(Cc2ccccc2)[n+]1Cc1ccccc1` (stereo not given): 0.06%. The figure for `COc1ccc(C2Nc3ccccc3C(=O)N2c2ccc(Cl)cc2)cc1Cn1cc([N+](=O)[O-])cn1` (stereo not given) is 15.2% (active). The figure for `C=CCOC/C=C/C#CCN(CC=C)Cc1ccc(OC)cc1OC` is 5.3%; for `COc1ccc(C2=NN(C(=O)c3ccccc3C(=O)O)C(c3ccccc3O)C2)cc1` (stereo not given) it is 16.4% (active).

As to `COc1cc(OC)cc(-c2nc(=S)n3ccsc3n2)c1`, the activation is 2.26%. Consider `O=C1C(=O)N(Cc2ccc(-c3ccsc3)cc2)c2ccc(OC(F)(F)F)cc21`, for which the activation was -4.58%. `Fc1ccc2nc(COCc3nc4ccc(F)cc4[nH]3)[nH]c2c1`: the activation was 0.86%.

`Cc1cccc(OCC(=O)Nc2ccc(C(=O)O)cc2NC(=O)COc2cccc(C)c2)c1`: the activation is -2.94%. Take `O=C(CCc1ccccc1)Nc1ncc([N+](=O)[O-])s1`: the activation is 11.2% (active). In the case of `COc1ccc(/C(N)=N/OC(=O)Cc2ccccc2)cc1`, the activation is 11.7% (active). `CC(=O)NC(c1cccc(F)c1)c1nc(-c2cccc(F)c2)cs1` (stereo not given): the activation was 1.2%. Regarding `CCCC(=O)NC(=S)Nc1ccc(CN2CCOCC2)cc1`, the activation is 0%. As to `O=C(Nc1ccc2nc3n(c(=O)c2c1)CCCC3)c1ccc(Cl)nc1`, the activation is 1.23%. The same measure for `COc1ccc(-c2nc3n(c2Br)CCC3)cc1`: 5.25%; for `Cc1cc(N2CCN(C(=O)OC(C)(C)C)C[C@H]2C)ccc1N1CCN(Cc2ccccc2)[C@H](C)C1`: -0.97%; for `CCc1ccc(CN2C(=O)c3ccccc3C2C(=O)NCC2CCCO2)cc1` (stereo not given): 0.15%. For `COC(C(=O)Nc1ccc(S(=O)(=O)Nc2ccc(C)c(C)c2)cc1)c1ccccc1` (stereo not given), the activation was -3.51%. Take `O=C(Nc1ccn(Cc2ccccc2)n1)c1n[nH]c([N+](=O)[O-])c1Cl`: the activation is 16.8% (active). Regarding `CCOC(=O)CNC(=O)N(C)[C@H]1C[C@H]2c3[nH]c4c(-c5ccc6c(c5)OCO6)cccc4c3CCN2C(=O)[C@H]1[C@H](C)O`, the activation is -1.8%. With `O=C1NC[C@@H](Cc2ccc(O)cc2)N(CCc2cccc(F)c2)C1=O`, the activation is 18.6% (active). For `Clc1ccc(C(Cn2ccnc2)OCc2ccsc2Cl)c(Cl)c1` (stereo not given), the activation was -0.6%. `Cc1ccc(OCc2nnc(SC/C=C/c3ccccc3)n2Cc2ccco2)cc1`: the activation is -2.63%. For the molecule `Cc1ccc(-c2csc(-c3c[nH]c4ccccc34)n2)cc1`, the activation is 13.1% (active). On to `Cc1cc(C)nc(NC(=S)N2CCN(c3ccc(C(F)(F)F)cn3)CC2)c1`, for which the activation was -6.42%. As to `COc1ccnc(C(=O)N2CCC(Oc3cccnc3)CC2)c1`, the activation was -2.68%. On to `CCOC(=O)c1cc(C(C)C)sc1NC(=O)COC(=O)c1nccnc1N`, for which the activation is 0.71%. The figure for `CCCCCCCCN1C(=O)[C@@H](CC(=O)NCc2ccc(C)o2)C[C@@]2(C(=O)OC)C1=C[C@H](C(C)(C)C)O[C@@H]2C` is -0.08%; for `O=C(CN1CCCc2ccccc21)NCc1ccc(F)cc1` it is 1.21%.

On to `O=C(C=CC(=O)Nc1ccc(F)cc1F)Nc1ccc(F)cc1F`, for which the activation was -0.27%. In the case of `CS(=O)(=O)Nc1ccc(C(=O)N2CCCC2)cc1`, the activation is -0.04%. As to `O=C1CCC2(CCC(c3ccc(Cl)cc3)CC2)N1CCO` (stereo not given), the activation is -4.23%. The same measure for `CS(=O)(=O)N1CCC(C(=O)N2CCN(c3ccccc3)CC2)CC1`: -2.01%; for `COC(=O)c1ccccc1-n1cc(COC(=O)NCCc2ccccc2)nn1`: 0.71%; for `CCCN(CCC)C(=O)C1c2ccccc2Oc2ccccc21`: -0.5%. `COc1ccc(CCC(C)N2CCc3ccccc3C2)cc1` (stereo not given): the activation was 1.85%. In the case of `Cc1ccc2oc(C(=O)N3CCN(C)C[C@@H]3C(C)C)c(C)c2c1`, the activation was 2.43%. Consider `CN(C)c1ccc(/C=C2\NC(=S)N(Cc3ccccc3)C2=O)cc1`, for which the activation was 2.67%.

Consider `CC1CCCC(C)N1C(=O)CSc1nnnn1C1CCCC1` (stereo not given), for which the activation is 3.93%. On to `Cc1nn(-c2ccccc2)c2c1C(c1cccc([N+](=O)[O-])c1)N(c1ccccc1)C(=O)N2` (stereo not given), for which the activation was 2.5%.

Consider `COC(=O)[C@]12C[C@H](CC(=O)NCCCCc3ccccc3)C(=O)N(Cc3ccc4c(c3)OCO4)C1=C[C@H](C(C)(C)C)O[C@@H]2C`, for which the activation is 0.98%. For `COC(=O)C[C@@H]1CC[C@@H]2[C@H](COc3ccc(NC(=O)c4cccc(F)c4)cc3C(=O)N2C)O1`, the activation is 7.18%. On to `CC(=O)c1cccc(NC(=O)[C@@H](NC(N)=O)C(C)C)c1`, for which the activation was -2.72%. In the case of `CCN(CC)C(=O)CC[C@H]1CC[C@]2(CCCN(Cc3ccc(Cl)cc3)C2)O1`, the activation is -2.24%. Take `Clc1ccc(Nc2nc(-c3cccs3)cs2)nc1`: the activation was 19.5% (active). With `O=S(=O)(c1cccs1)N1CCCc2nc(-c3ccc(Br)cc3)ccc21`, the activation was -0.93%. As to `COc1cc(CN2CCNC(=O)C2CC(=O)NCCc2ncccc2C)cc(OC)c1` (stereo not given), the activation was -1.06%. For the molecule `CCSc1nnc(NC(=O)c2ccc(C)cc2)s1`, the activation is 14.4% (active). Regarding `CC(NC(=O)COC(=O)c1ccc2ccccc2n1)c1ccccc1` (stereo not given), the activation was 5.11%.
